Bioassay records deposited in PubChem BioAssay by National Center for Advancing Translational Sciences (NCATS).
This excerpt belongs to a sample that is enriched for hits.
p53ts 32C tox: p53ts cell cytotoxicity, permissive temperature; actives 0.93% (n = 130,000); AID 924; Potency, µM (top dose mostly 46.1 µM), inactives show at the top dose activity change, negative = cytotoxicity, hits mostly cytotoxic; H1299-p53A138V at 32C, ATP luminescence viability, 24 h;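 also: potency is read from the fitted curve at half-maximal effect; 0% = DMSO and -100% = full killing by reference compound; nearly all actives have a fitted effect of over 55% in size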
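ATP-content luminescence (ATPlite) read-out after 24 h compound exposure at 32C in H1299-p53A138V cells (600/well). Tested up to 46 uM. Normalized to DMSO (0%) and 100 uM tamoxifen (100% killing); Hill-fit AC50.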
Luciferase inh: firefly luciferase inhibition; Potency, µM (top dose mostly 57.1 µM), inactives show top-dose activity change, negative = inhibition, actives largely listed as inhibitors; actives 2.2% (n = 72,000); purified firefly luciferase, luminescence, 8 min; P08659; AID 411; also: potency is read from the fitted curve at half-maximal effect; % is scaled to controls: 0 for no effect and ±100 for the full control effect; nearly all actives have a fitted effect of over 40% in size
Target sequence (P08659 whole entry, looked up): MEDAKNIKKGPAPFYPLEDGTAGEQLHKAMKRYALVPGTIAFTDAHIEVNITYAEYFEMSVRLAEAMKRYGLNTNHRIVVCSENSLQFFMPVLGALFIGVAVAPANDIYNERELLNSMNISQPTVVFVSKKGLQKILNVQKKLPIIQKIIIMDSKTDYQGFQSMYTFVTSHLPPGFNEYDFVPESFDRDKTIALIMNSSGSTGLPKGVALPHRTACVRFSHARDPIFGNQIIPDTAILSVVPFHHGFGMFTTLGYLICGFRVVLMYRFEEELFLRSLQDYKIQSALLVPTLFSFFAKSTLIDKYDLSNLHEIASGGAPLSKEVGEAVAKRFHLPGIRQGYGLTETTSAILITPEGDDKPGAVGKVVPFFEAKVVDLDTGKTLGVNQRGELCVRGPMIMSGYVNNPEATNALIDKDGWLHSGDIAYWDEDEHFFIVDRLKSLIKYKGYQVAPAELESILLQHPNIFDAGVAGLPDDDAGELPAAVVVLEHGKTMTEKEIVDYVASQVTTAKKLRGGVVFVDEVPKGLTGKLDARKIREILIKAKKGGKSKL
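Firefly luciferase (PKLight detection mix) with 10 uM ATP in pH 7.2 imidazole buffer (KCl, MgCl2, Tween 20, BSA). Compounds tested across a concentration series (qHTS). Luminescence read after 8 min at ambient temperature.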
p53ts 39C kill: p53ts cell cytotoxicity, nonpermissive temperature; actives 1.5% (n = 130,000); Potency, µM (doses to about 46.1 µM), for the others: at the top dose activity change, negative = cell killing, hits mostly cytotoxic; H1299-p53A138V viability at 39C, ATP luminescence, 24 h; AID 902; also: potency is read from the fitted curve at half-maximal effect; % is scaled to controls: 0 for no effect and ±100 for the full control effect; nearly all actives have a fitted effect of over 55% in size
Hsp90 Hop PPI: changes Hsp90-Hop TPR2A binding signal, up or down; AlphaScreen TPR2A-His6 binding biotin-Hsp90 C-terminal peptide; Potency, µM (series often up to 57 µM), without a hit: at the highest dose activity change, negative = inhibition; actives 0.44% (n = 71,000); AID 595; active = well fitted curve in either direction with a large enough effect; inconclusive = small, poorly fitted or top-dose-only effect, or another doubt; also: potency is read from the fitted curve at half-maximal effect; % is scaled to controls: 0 for no effect and ±100 for the full control effect
IMPase inh: cell-permeable inhibitors of inositol monophosphatase (IMPase). 120,000 tested, under 10 active. CHO-M1 cells, IP1 accumulation, HTRF TR-FRET ratio. P97697. AID 901. inhibition (IP1 accumulation), % at 46.1 µM; active = well fitted curve in the direction sought with a large enough effect in the signal ratio, not every such curve was filed as active; inconclusive = small, poorly fitted or top-dose-only effect, or a change in a side signal; inactive = no such curve, though single readings can be large or run the other way; the % refers to the signal ratio;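 also: cells stimulated with carbachol in lithium chloride buffer; plate controls were DMSO basal wells for no effect and reference inhibitor wells for full effect; higher means more IMPase inhibition seen as more IP1 and lower FRET ratio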
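In this qHTS, compounds (final up to 46 uM) act on CHO-M1 cells that are then activated through the M1 receptor with carbachol, in pH 7.4 buffer containing 50 mM LiCl, for 30 min. IP1 accumulation is quantified by the IP-One immunoassay.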
IkB sig inh: inhibitors of IkB signaling in ABC-DLBCL cells | ABC-DLBCL IkBa-CBG/CBR dual luciferase ratio, 4 h; response scale: scaled: untreated 0%, proteasome inhibitor 100% | AID 445 | Potency, µM (top dose mostly 57.1 µM), for the others: top-dose IkBa stabilization activation | actives 0.04% (n = 110,000); active = well fitted curve in the direction sought with a large enough effect in the signal ratio, not every such curve was filed as active; inconclusive = small, poorly fitted or top-dose-only effect, or a change in a side signal; the % refers to the signal ratio;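 also: potency is read from the fitted curve at half-maximal effect; the direction sought is a rising ratio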
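Luminescence ratio of IκBα-fused green versus native red beetle luciferase in OCI-Ly3 cells, 4 h post-doxycycline with compound; red signal alone, scaled from basal (0%) to zero light (-100%), flagged nonspecific or cytotoxic effects.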
An asterisk follows results filed as active; ? = inconclusive; . = not tested or not shown; [ ] = another dose, or the depositor's remark. Unless noted, calls follow the shape of the dose curve; as a rule, active = well fitted curve in the direction sought with a large enough effect; inconclusive = small, poorly fitted or top-dose-only effect, or another doubt; inactive = no such curve, though single readings can be large; an effect the other way counts as inactive or inconclusive.

SMILES	p53ts 32C tox	Luciferase inh	p53ts 39C kill	Hsp90 Hop PPI	IMPase inh	IkB sig inh
CCCCN(C)CCCNC(=O)Cn1ncc2c3ccccc3n(Cc3cc(C)ccc3C)c2c1=O	-6%	.	2.5µM*	.	.	0%
Cc1ccc(NC(=O)c2noc3c2CCCCC3)cc1	?	13µM*	?	6%	8	?
Cc1ccc(NC(=O)N2CCc3cc(S(=O)(=O)N4CCC(C)CC4)ccc32)cc1	2%	.	?	.	.	0%
Cc1ccccc1C(=O)Nc1ccc(Br)cn1	?	13µM*	-26%	2%[11 µM]	11	?
Cc1ccn2c(Nc3ccc(C(C)C)cc3)c(-c3cccnc3)nc2c1	-1%	.	25µM*	.	6	?
O=C(NC1=NCCS1)c1ccc(-c2ccc(Cl)cc2)o1	?	7.9µM*	?	-11%	-2	8%
COc1ccc(NC(=O)Nc2nnc(N3CCCCC3C)s2)cc1OC (stereo not given)	8%	16µM*	6%	?	.	-2%
O=C(Nc1ccc(N2CCCCC2)c(Cl)c1)c1ncn[nH]1	?	10µM*	?	-6%	3	-1%
O=C(Nc1ccc2c(c1)OCCO2)c1cncc(Br)c1	10µM*	10µM*	10µM*	-3%	5	13%
Cc1cccc(N(C)S(=O)(=O)c2nnc(NC(=O)C(C)Oc3ccccc3)s2)c1 (stereo not given)	-21%	.	?	.	.	4%
CCOc1ccc(NC(=O)CCCc2cc(-c3ccc(OCC)cc3)on2)cc1	.	.	.	.	-1	.
CC(C)(C)c1ccc(C(=O)Nc2cnccn2)cc1	5µM*	4µM*	5µM*	-5%	-5	7%
Cc1cccc(CS(=O)(=O)c2ncc(Cl)c(C(=O)NCc3ccccc3)n2)c1	25µM*	.	5µM*	.	.	?
Cc1cccc(C)c1OCC(=O)NCC1(N2CCOCC2)CCCCC1	1%	.	-8%	.	.	?
O=c1/c(=C\c2cccnc2)sc2nc3ccccc3n12	-7%	-10%	5%	0%	2	-1%
Cc1cccc(-c2cc3nc4c(c(N5CCOCC5)n3n2)CCCC4)c1	-12%	16µM*	-6%	?	13	?
CC[C@]1(O)C[C@H]2CN(CCc3c([nH]c4ccccc34)[C@](C(=O)OC)(c3cc4c(cc3OC)N(C=O)[C@H]3[C@@](O)(C(=O)OC)[C@H](OC(C)=O)[C@@]5(CC)C=CCN6CC[C@]43[C@H]65)C2)C1	?	0%	32µM*	-6%	2	?
CCOc1ccc(C(=O)Nc2ccc3nc(Nc4cccc(C(F)(F)F)c4)cc(C)c3c2)cc1OCC	0%	.	.	.	.	.
CCOc1ccc(-c2nnc(N(CC)C(=O)C3CCC3)s2)cc1	-20%	16µM*	?	16%	0	2%
COc1cccc(NS(=O)(=O)c2cc(-c3cnc(C4CC4)o3)ccc2C)c1	19%	.	-9%	.	.	10%
COc1ccc(-c2cc(C(F)(F)F)n3nc(C(=O)O)c(Cl)c3n2)cc1OC	2%	.	7%	.	1	-3%
C[N@+]1(CCC(=O)c2ccccc2)CC[C@H]2CC[C@H](C2)C1	-1%[9.22 µM]	-1%[11.4 µM]	-5%[9.22 µM]	-1%[11 µM]	.	1%[11.4 µM]
COc1cccc(N2CCN(C(=O)c3ccc(CS(=O)c4cccc(Cl)c4)o3)CC2)c1 (stereo not given)	7%	.	-5%	.	.	?
C[C@H]1CN(CCO)CCN1c1ccccc1	4%[9.22 µM]	2%[11.4 µM]	5%[9.22 µM]	-7%[11 µM]	.	1%[11.4 µM]
O=C(CCCN1C(=O)c2cccnc2Oc2ccc(Cl)cc21)NCc1ccccc1F	2%	.	.	.	.	.
COc1cc(OC)cc(C(=O)Nc2cc(-c3nc4ccccc4[nH]3)ccc2C)c1	-10%	.	-7%	.	.	?
COc1ccccc1-c1coc2cc(OC(=O)/C=C/c3ccccc3)ccc2c1=O	.	.	.	.	6	.
Cc1ccccc1S(=O)(=O)Cc1ccc(C(=O)N2CCN(c3cccc(C)c3C)CC2)o1	?	2%	13µM*	-4%	4	?
Cc1ccc(N2CCN(C(=O)c3c(C)oc4ncnc(N5CCCCC5)c34)CC2)c(C)c1	15%	.	20µM*	.	.	?
